# Assay results: PubChem BioAssay AID2685 (National Center for Advancing Translational Sciences (NCATS), 2010)
# Screen size: about 320,000 compounds; about 2,100 (0.66%) were called active. Not shown: some 53% with an inconclusive outcome. The call rests on the fitted dose curve; in most records, active means well fitted inhibition curve with a large enough effect in the signal ratio, with a control signal flat (not every such curve was filed as active); inconclusive means small, poorly fitted or top-dose-only effect, or effect the other way, or a change in a side signal; inactive means flat fitted curve, though single readings scatter; the % refers to the signal ratio. Shown is part of a subset that was picked to be rich in actives.
# Assay: qHTS Assay for Lipid Storage Modulators in Drosophila S3 Cells;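 on cell number change: cells counted by Cell Tracker Red CMTPX staining in the red channel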; on lipid storage change, negative = inhibition: on the % scale 0 is the no-effect control and ±100 the full control effect
# Details: BODIPY lipid droplet fluorescence, 18-24 h, cells fed with added oleic acid; cell number change: measured here: cell count max response; series mostly up to 46.1 µM
# Summary of the method: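 Laser-scanning cytometry quantifies lipid droplet accumulation (500–530 nm total intensity; droplet/cell object ratio) in oleic acid-fed (400 uM added) Drosophila S3 cells treated with a concentration series. 20 uM Triacsin C defined 100% inhibition.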
# Potency means the concentration at half of the fitted maximal effect.
Compound,Potency,cell number change,"lipid storage change, negative = inhibition",outcome
CCOC(=O)N1CCN(C(=O)c2ccc(CNS(=O)(=O)c3ccc(OC)cc3)cc2)CC1,inactive,,,
N#Cc1cncc(-c2ccc3c(c2)OCCOCCOCCOCCOCCO3)n1,inactive,3.78%,,
CC(=O)c1cccc(NC(=O)C2=CC(c3cccs3)=NS(=O)(=O)N2C)c1,inactive,,,
CCOCCc1nnc(NC(=O)CCS(=O)(=O)c2ccccc2)s1,inactive,-12%,,
O=C1C(Cl)=C(N2CCCC2)C(=O)N1c1ccccc1F,1.46 µM (active),2.93%,,
Cc1ccc2c(COC(=O)c3ccccc3Cl)cc(=O)oc2c1,1.64 µM (active),0.403%,,
COC(c1ccccc1)c1nnc(CCC(=O)NCCc2ccc(Cl)cc2)o1 (stereo not given),14.6 µM (active),-7.97%,,
O=C(Nc1ccccc1C(=O)Nc1ccccn1)c1cccc([N+](=O)[O-])c1,inactive,6.61%,,
CCOc1ccc(C(=O)OCC(=O)N2CC(C)OC(C)C2)cc1OCC (stereo not given),inactive,-6.35%,,
Cc1cccc(C)c1OCC1CNC(=O)O1 (stereo not given),inactive,9.47%,,
COc1ccccc1C(=O)N1CCN(Cc2nc(CC3CC3)no2)CC1,inactive,10.8%,,
CN(C)C(=O)Nc1cnc2ccccc2c1,inactive,12.4%,,
Cc1ccnc(NC(=O)c2ccc(Br)s2)c1,inactive,12.2%,,
Cc1ccc(NC(NC(=O)c2cccs2)C(Cl)(Cl)Cl)cc1C (stereo not given),inactive,4.44%,,
O=C(CN1C(=O)CCS(=O)(=O)c2ccccc21)Nc1cccc(F)c1,23.1 µM (active),3.53%,,
CN1CCN(S(=O)(=O)c2cccc(C(=O)Nc3ccccc3N3CCCC3)c2)CC1,inactive,9.72%,,
Cc1ccc(NC(=O)c2cc(-n3cnnc3)ccc2Cl)cc1,inactive,-2.68%,,
CCOC(=O)CSc1[nH]c(=O)cc(C)c1C#N,inactive,23.9%,,
Cc1cc(Cl)ccc1NC(=S)NCc1ccco1,inactive,-9.3%,,
S=c1[nH]nc(CN2CCCCC2)n1Cc1ccccc1,inactive,-2.92%,,
CS(=O)(=O)c1ccccc1-c1nnc(NC(=O)c2ccc(S(=O)(=O)N3CCCC3)cc2)o1,,,,inactive [at 0.0737 µM]
Cc1cccc(C)c1NC(=S)N1CCC(N(C)CC2CCCO2)CC1 (stereo not given),20.6 µM (active),-14.4%,,
CC(=O)NC(C)C(=O)OCc1ccc(Cl)cc1Cl (stereo not given),inactive,,,

Compound,Potency,cell number change,"lipid storage change, negative = inhibition",outcome
N/C(=N/O)c1nc(N2CCCC2)nc(N2CCCC2)n1,inactive,6.44%,,
Cc1ccc(NC(=O)COc2coc(CN3CCc4ccccc4C3)cc2=O)c(C)c1,,,,inactive [at 0.0737 µM]
Cc1cccc(NC(=O)CSc2nnnn2C)n1,inactive,-5.08%,,
CC(=O)Nc1ccc(C(=O)NNC(=O)c2ccc(Cl)cc2)cc1,inactive,,,
O=C(NCCS(=O)(=O)c1ccc(Br)cc1)c1ccccc1,inactive,14%,,
O=C(NCc1ccc2c(c1)OCO2)C1CCCN(S(=O)(=O)c2cccnc2)C1 (stereo not given),inactive,9.61%,,
Cc1ccc(S(N)(=O)=O)c(C)c1-n1cnnn1,inactive,3.24%,,
COC(=O)C1=CN(c2cccc(C(F)(F)F)c2)C=C(C(=O)OC)C1c1ccc(O)c(OC)c1,inactive,-17.2%,,
CCc1ccc(N2CC(C(=O)NC3CCCCC3C)CC2=O)cc1 (stereo not given),inactive,-4.76%,,
COc1ccccc1-c1nn(-c2ccccc2)cc1C(=O)N1CCc2ccccc2C1,2.06 µM (active),-17.2%,,
CC(=O)c1ccc(NC(=O)Nc2ccc(S(=O)(=O)N3CCCC3)cc2)cc1,9.2 µM (active),-4.34%,,
CC(=O)NCCc1nc2cc(NC(=O)c3cccc([N+](=O)[O-])c3)ccc2n1C,inactive,,,
CN(Cc1ccco1)c1ncnc2ccc(-c3ccc4c(c3)OCCO4)cc12,inactive,,,
Cc1ccc(C(=O)Nc2ccc(C(=O)OCc3cc(=O)n4ccsc4n3)cc2)cc1,inactive,10.6%,,
Cc1[nH]c(C)c(S(=O)(=O)NCCc2ccccc2)c1C(=O)N1CCCC1,inactive,13.4%,,
COc1ccc(C(=O)O)cc1S(=O)(=O)N1CCN(c2ccccn2)CC1,0.82 µM (active),2.78%,,
CC(C)(CO)NC12CC3CC(CC(C3)C1)C2,0.058 µM (active),-20.6%,,
CCc1ccc(N(CC(=O)NC(C)C)C(=O)CCC(=O)Nc2ccccn2)cc1,inactive,-21%,,
N#Cc1cn(Cc2ccccc2)c(=O)[nH]c1=O,inactive,17.6%,,
COc1ccccc1-c1cc(C(=O)N2CCc3ccccc3C2)c2ccccc2n1,inactive,-2.91%,,
COc1ccc(OC)c(Cc2nnc(CCC(=O)NC3CCCCC3)o2)c1,inactive,-6.11%,,
CCCC(C(=O)NC1CCCC1)N(C(=O)c1snc(C(N)=O)c1N)c1ccc(F)cc1 (stereo not given),inactive,-10.5%,,
CCc1cc(C(=O)Nc2nc(-c3ccccn3)cs2)sc1C,5.17 µM (active),3.52%,,

Compound,Potency,cell number change,"lipid storage change, negative = inhibition",outcome
Cc1ccc(NC(=O)C(=O)NCCc2c[nH]c3ccccc23)cc1C,,15%,3.29% [at 9.22 µM] (inactive),
CC(C)CC(NC(=O)C1CCC(=O)N1C(=O)OCc1ccccc1)C(=O)NC(Cc1ccccc1)C(N)=O (stereo not given),inactive,10.8%,,
Cc1ccccc1C(=O)Nc1ccnn1C1CCN(Cc2c(C)n(C)c3ccccc23)CC1,inactive,1.16%,,
CCOc1ccc(NC(=O)CCC(=O)n2nc(C)cc2C)cc1,inactive,1.15%,,
COc1ccc(NS(=O)(=O)c2ccc3nc(COc4ccc5ccccc5c4)[nH]c3c2)cc1,23.1 µM (active),-9.6%,,
O=C(O)CCC(=O)Nc1ccc(N=Nc2ccccc2)cc1,inactive,-12.6%,,
CN(C)CCCNS(=O)(=O)c1ccc(N2CCN(Cc3ccc4c(c3)OCO4)CC2)c([N+](=O)[O-])c1,inactive,-3.81%,,
Cc1c(C(=O)N2CCCCCC2)c(S(=O)(=O)Nc2cccc(F)c2)c(C)n1C,inactive,,,
COC(=O)NNC(=O)c1ccccc1OC,inactive,-18.2%,,
CC(=O)N1N=C(c2ccc(NS(=O)(=O)c3ccccc3)cc2)CC1c1ccco1 (stereo not given),9.2 µM (active),-11.6%,,
COc1ccccc1Nc1nn2c(=O)c3ccc(C(=O)NCc4cccnc4)cc3nc2s1,inactive,-12.9%,,
O=C(NNS(=O)(=O)c1ccccc1)c1ccc([N+](=O)[O-])cc1,inactive,3.57%,,
O=C(OCCOCCN=C1NS(=O)(=O)c2ccccc21)c1ccc(F)cc1,1.64 µM (active),13.2%,,
CN(CC(=O)Nc1ccc(Cl)cc1)CC(=O)Nc1ccc(C(N)=O)cc1,inactive,-11%,,
CCn1cc([N+](=O)[O-])c(C(=O)N2CCCC2)n1,29.1 µM (active),-10.5%,,
CN1CCN(c2nc(C(N)=O)cc(-c3ccccc3)n2)CC1,inactive,-10.6%,,
CCC1CCCCN1C(=O)CNCC1CCCO1 (stereo not given),inactive,14.6%,,
O=C(O)c1ccc(COc2ccc(Cl)cc2)o1,25.9 µM (active),-10.6%,,
O=C(O)CCCCN1C(=O)/C(=C\c2ccc(OCc3ccccc3)c(OCc3ccccc3)c2)SC1=S,inactive,-10.9%,,
O=C1NC(=S)N/C1=C\c1ccccc1OCc1ccc(C(=O)O)cc1,inactive,-1.56%,,
Fc1ccc(NC(=S)N2CCCc3ccccc32)cc1,inactive,-5.16%,,
COc1ccc(C)cc1NC(=O)C1CCC(CNc2c(N3CCOCC3)c(=O)c2=O)CC1 (stereo not given),inactive,18.9%,,
CC(=O)c1cccc(NC(=O)c2ccc(C(=O)Nc3cccc(C(C)=O)c3)nc2)c1,inactive,0.877%,,

Compound,Potency,cell number change,"lipid storage change, negative = inhibition",outcome
Cc1ccc(CSCCNC(=O)CSCc2ccc([N+](=O)[O-])cc2)cc1,inactive,,,
CCc1noc(C)c1C(=O)Nc1ccccc1N1CCOCC1,inactive,,,
C=CCN1C(=O)C(CC(=O)NCC)SC1=Nc1ccccc1OC (stereo not given),inactive,-0.552%,,
COc1cc(NC(=O)c2cccc([N+](=O)[O-])c2)ccc1NC(=O)c1ccco1,inactive,-8.46%,,
Cc1cc2ncn(-c3ncnc4sc5c(c34)CCCC5)c2cc1C,inactive,8.27%,,
COc1ccc(/C=C/C(=O)N2CCN(c3ccccn3)CC2)c(OC)c1OC,inactive,5.19%,,
CC(Sc1ccccc1)C(=O)N1CCN(S(=O)(=O)c2cccc(Br)c2)CC1 (stereo not given),inactive,,,
CCOc1ncccc1C(=O)OCC(=O)N1CC(=O)Nc2ccccc21,inactive,,,
Cn1c(C(=O)N2CCN(c3ccc(Cl)cc3)CC2)cc2c(=O)[nH]c3ccccc3c21,inactive,18.3%,,
Cc1cc(C)cc(NC(=O)N2CCC(NC(=O)c3ccccc3C)CC2)c1,inactive,4.64%,,
O=C(CN1CCN(CC(=O)Nc2ccccn2)CC1)Nc1ccccn1,29.1 µM (active),1.87%,,
COc1ccc(-c2nc(CN3CCC(C(=O)NCC4CCCO4)CC3)c(C)o2)cc1OC (stereo not given),inactive,,,
CCCNC(=O)CN(C)S(=O)(=O)c1ccc(F)cc1,inactive,-1.04%,,
CCc1ccc(C(C(=O)NCc2ccc(F)cc2)N(C(=O)c2csnn2)C2CC2)cc1 (stereo not given),inactive,-0.952%,,
CC(C)Nc1nc(SC(C)C(=O)Nc2ccccc2)nc(N(C)C)n1 (stereo not given),8.2 µM (active),-27.6%,,
O=C1C2C3C=CC(C3)C2C(=O)N1c1cccc2ccccc12 (stereo not given),inactive,,,
COc1cccc(NC(=O)CSc2nnc(Cn3nnc4ccccc43)n2C)c1,inactive,1.13%,,
NC(=O)C1CCCN(Cc2ccc(Cl)cc2)C1 (stereo not given),29.1 µM (active),-11.1%,,
COC(=O)c1c(NC(=O)c2ccccc2OC)sc(C(=O)N2CCOCC2)c1C,inactive,4.76%,,
Cc1ccc(C)c(CN2CCC(CNC(=O)Nc3cccc(Cl)c3C)CC2)c1,25.9 µM (active),-2.78%,,
CCOC(=O)c1ccc(NC(=O)CSc2nnc(CNC(=O)c3ccco3)o2)cc1,3.66 µM (active),-21.5%,,
